# The whole screen tested about 220,000 compounds, of which about 16,000 (7.3%) were called active. Inconclusive results (about 25%) are left out. For the sample, actives were picked, then their nearest neighbours and some compounds at random. Unmarked numbers belong to inactive results. Calls follow the shape of the dose curve; as a rule, active = well fitted inhibition curve with a large enough effect (not every such curve was filed as active); inconclusive = small, poorly fitted or top-dose-only effect, or another doubt; inactive = no such curve, though single readings can be large or run the other way.
# Target: Aldehyde dehydrogenase 1A1 (Homo sapiens) (UniProt P00352)
# Sequence (P00352 whole entry, looked up): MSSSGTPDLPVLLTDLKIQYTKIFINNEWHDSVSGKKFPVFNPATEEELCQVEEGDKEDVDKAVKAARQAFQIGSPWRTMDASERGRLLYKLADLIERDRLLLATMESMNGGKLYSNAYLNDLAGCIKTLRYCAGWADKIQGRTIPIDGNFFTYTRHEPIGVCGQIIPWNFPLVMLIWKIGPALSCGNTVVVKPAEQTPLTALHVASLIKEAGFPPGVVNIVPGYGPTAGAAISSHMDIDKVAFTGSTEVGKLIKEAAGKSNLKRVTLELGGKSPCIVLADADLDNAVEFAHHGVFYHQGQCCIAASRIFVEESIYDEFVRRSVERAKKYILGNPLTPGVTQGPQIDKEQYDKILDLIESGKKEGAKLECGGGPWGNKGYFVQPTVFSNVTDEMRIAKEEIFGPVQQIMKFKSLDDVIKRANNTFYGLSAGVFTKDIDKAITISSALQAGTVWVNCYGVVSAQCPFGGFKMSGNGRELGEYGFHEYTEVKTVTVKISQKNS
# Experiment: qHTS Assay for Inhibitors of Aldehyde Dehydrogenase 1 (ALDH1A1);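 as to activity, negative = inhibition: plate controls were no enzyme wells and a reference inhibitor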
# Conditions: Purified ALDH1A1, NADH fluorescence, propionaldehyde substrate; series mostly up to 75.3 µM; activity, negative = inhibition: at the top concentration
# Potency is read from the fitted curve at half-maximal effect.
SMILES,"activity, negative = inhibition",Potency
O=C1CCN(C(=S)NCCc2ccccc2)CC1,0.459%,
Cc1c(Br)c([N+](=O)[O-])nn1CC(=O)Nc1sc2c(c1C(=O)OC(C)C)CCC(C)C2 (stereo not given),11.3%,
Cc1ccc(CN2CCN(Cc3ccccc3-c3ccco3)CC2CCO)o1 (stereo not given),8.18%,
Cc1nn(C)cc1/C=C1\CCC/C(=C\c2cn(C)nc2C)C1=O,,28.2 µM (active)
CSc1nc(N)c(C#N)c(-c2ccccc2Cl)c1C#N,,14.1 µM (active)
CCc1ccc(Nc2nnc(SCC(=O)c3ccc4c(c3)NC(=O)CO4)s2)cc1,,3.55 µM (active)
Cn1nc(-c2ccccc2)c(CO)c1Sc1ccccc1,-3.87%,
CCOc1ccc(N(CC(=O)NCCc2ccc(OC)cc2)S(C)(=O)=O)cc1,-2.6%,
O=c1[nH]c(SCc2ccccc2)nnc1-c1ccccc1,-0.436%,
O=C(Nc1ccccc1-c1ccccc1)c1cccs1,-9.88%,
O=C(O)CCC(=O)N(Cc1cccs1)Cc1cccs1,-4.78%,
COc1ccc(/C(C)=N/Nc2cc(C(F)(F)F)ccc2Cl)c(OC)c1,,inactive
CC(OC(=O)c1ccc2ccccc2n1)C(=O)c1ccccc1 (stereo not given),-2.56%,
CC(=O)C1=C(O)C(=O)N(c2cccnc2)C1c1ccc([N+](=O)[O-])cc1 (stereo not given),,20 µM (active)
Cc1cccc(NS(=O)(=O)c2ccc(C)c(C(N)=O)c2)c1,-7.93%,
COc1ccc(NC(=O)c2ccc(OC)cc2)cc1,-2.23%,
Cc1cccc(S(=O)(=O)CC(=O)Nc2nc(-c3ccccc3)cs2)c1,-11.9%,
CC[C@@]12C=C(/C=C/c3ccccc3)[C@](CC)(C1)[C@H](c1ccccc1)CC2=O,-3.32%,
COc1ccc(-n2nnnc2SCc2nc(N)nc(N3CCOCC3)n2)cc1,17.4%,
Cc1ccc(-c2noc(CC(c3ccccc3)c3ccccc3)n2)cc1,-4.15%,
Cc1nc(NC(=O)c2cccc(Cl)c2)sc1-c1csc(Nc2cccc(Cl)c2)n1,-7.1%,
CCc1ccc(NC(=O)Cn2nc(C)c([N+](=O)[O-])c2C)cc1,-3.12%,
Fc1ccc(OCc2nn3c(Cn4nnc5ccccc54)nnc3s2)cc1,,22.4 µM (active)
O=C(NNC(=S)NCc1ccco1)C(c1ccccc1)c1ccccc1,1.75%,
CCc1ccc2c(c1)cc(CN(C(=S)Nc1ccccc1Cl)C1CC1)c1nnnn12,0.303%,
CCOC(=O)Cn1nnnc1C,2.51%,
COc1ccccc1NC(=O)c1c(Br)cnn1C,3.41%,
CCN1CCN(CC(=O)c2cc(OC)c(OC)c(OC)c2)CC1,,28.2 µM (active)
N#CC1=C(SCc2ccc(C#N)cc2)N=C(N)C(c2nc(-c3ccccc3)cs2)C12CCCCC2 (stereo not given),5.56%,
CCCCC(O)(CCCC)C(=O)NN(C(=O)CCl)c1ccccc1,,3.98 µM (active)

# — PubChem BioAssay AID1030 (National Center for Advancing Translational Sciences (NCATS), 2008)
